± gives the standard deviation of the averaged measurements. The full ranking holds about 33,000 sequences; the median of “E-score (dimensionless, -0.5 to 0.5)” is about -0.049, and the highest 2% start at about 0.37. The full list was thinned out, with the highest values kept by preference.
test system: T1, PmTbr T-box DNA-binding domain (GST fusion); test: PBM E-score of 8-mer (E-score (dimensionless, -0.5 to 0.5)); Tbr is Tbrain of the sea star Patiria miniata (Pm) or the sea urchin Strongylocentrotus purpuratus (Sp); higher = stronger binding preference; conditions: the construct has about 5 more residues each side
T1 sequence: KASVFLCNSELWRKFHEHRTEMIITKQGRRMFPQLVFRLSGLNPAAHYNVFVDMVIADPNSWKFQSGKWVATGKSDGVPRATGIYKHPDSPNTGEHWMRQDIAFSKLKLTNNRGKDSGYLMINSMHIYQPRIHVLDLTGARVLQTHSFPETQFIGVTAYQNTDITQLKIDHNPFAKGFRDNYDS
Method in brief: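 Using the Universal PBM Analysis Suite, every ungapped 8-mer received an enrichment E-score averaged over duplicate arrays. Probe intensities came from double-stranded Universal Agilent oligonucleotide arrays incubated with 200 nM GST-fused Tbr T-box DNA-binding domain in PBS (pH 7.5). That protein was expressed in BL21 E. coli at 20 °C and purified by glutathione affinity chromatography.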

| Sequence | PBM E-score of 8-mer |
| --- | --- |
| AAAGTGGT | 0.106 ± 0.042 |
| GCAGGTGA | 0.4392 ± 0.002 |
| AGAGTGCA | 0.0698 ± 0.0037 |
| GGAGGAGA | -0.011 ± 0.0051 |
| ACCTTATA | 0.221 ± 0.084 |
| ATTTCACA | 0.426 ± 0.013 |
| CAATAGCG | 0.118 ± 0.13 |
| ACGTCGAC | 0.115 ± 0.035 |
| CACTTTCG | 0.258 ± 0.004 |
| AAAGTGTG | 0.435 ± 0.012 |
| AACAGGTC | 0.14 ± 0.036 |
| CCACCTCC | 0.305 ± 0.024 |
| AACACCAG | 0.335 ± 0.022 |
| TACACTCA | -0.0251 ± 0.036 |
| ATACTTAA | -0.187 ± 0.096 |
| GATCCTGA | -0.144 ± 0.049 |
| ACTAGCAC | 0.381 ± 0.013 |
| ACCACCCG | 0.189 ± 0.017 |
| CACAGGTG | 0.461 ± 0.0062 |
| CCTTGGGC | -0.035 ± 0.01 |
| CTTTCGGA | -0.0447 ± 0.021 |
| TATGTCAA | 0.0912 ± 0.063 |

| Sequence | PBM E-score of 8-mer |
| --- | --- |
| ATGTCATC | -0.0845 ± 0.035 |
| ATTACACC | 0.349 ± 0.0023 |
| AATAGGTA | -0.0644 ± 0.018 |
| GGCTAAAA | -0.22 ± 0.064 |
| CCATAGGA | -0.0411 ± 0.059 |
| ATCTCTCA | 0.226 ± 0.023 |
| GGTGTAAA | 0.418 ± 0.0026 |
| ACGGAAAT | -0.189 ± 0.071 |
| CTCCGTCC | -0.281 ± 0.02 |
| CCGCCCCA | -0.155 ± 0.064 |
| TAGTGCGA | 0.4056 ± 0.0024 |
| CTGACATC | -0.0976 ± 0.035 |
| AGGAGATG | -0.0689 ± 0.011 |
| ATAAGGTC | -0.146 ± 0.021 |
| GCGGTTAC | -0.0207 ± 0.021 |
| AAAAGCTT | -0.0359 ± 0.065 |
| GCTGACTA | -0.0402 ± 0.059 |
| CGTGCAAA | 0.11 ± 0.0028 |
| GCCATTCA | 0.104 ± 0.018 |
| GTTAAGCA | 0.0703 ± 0.02 |
| ACAATGTC | -0.048 ± 0.0089 |
| AGTCATAT | -0.234 ± 0.069 |

| Sequence | PBM E-score of 8-mer |
| --- | --- |
| ACTGATCG | -0.0574 ± 0.0033 |
| CAATGGAC | -0.0519 ± 0.011 |
| ATGACACG | 0.312 ± 0.017 |
| ATCATAGC | 0.0043 ± 0.09 |
| AGCGCGAG | 0.319 ± 0.011 |
| CTGTCAAG | 0.2006 ± 0.0012 |
| AGCGTGAA | 0.381 ± 0.004 |
| CGCAACAC | 0.356 ± 0.033 |
| GAGTGTAA | 0.169 ± 0.061 |
| GGTGTTTA | 0.399 ± 0.015 |
| GTGTTAGA | 0.419 ± 0.0094 |
| GACCTTCC | 0.0338 ± 0.01 |
| GGTGGCAA | 0.3882 ± 0.0017 |
| ATAAGGTG | 0.387 ± 0.0095 |
| ACTTGCGG | -0.0023 ± 0.035 |
| TCCTGCCA | 0.183 ± 0.019 |
| CGTTCACA | 0.406 ± 0.012 |
| CCCAAACG | -0.119 ± 0.045 |
| AGCGCGAC | 0.242 ± 0.003 |
| GCATCTGA | -0.0824 ± 0.1 |
| ATATCACC | 0.364 ± 0.013 |
| CAAGGTAA | 0.00125 ± 0.13 |

| Sequence | PBM E-score of 8-mer |
| --- | --- |
| TACGCACA | -0.0799 ± 0.0095 |
| CGGCAAAA | -0.0622 ± 0.057 |
| TATGATAA | -0.0124 ± 0.036 |
| AGGGTGCG | 0.356 ± 0.052 |
| CGTCGACA | 0.26 ± 0.031 |
| ATTCACAC | 0.4763 ± 0.0034 |
| AGGCGTAG | 0.0703 ± 0.0097 |
| CCGGTGAG | 0.0229 ± 0.12 |
| CCGCATAG | -0.047 ± 0.042 |
| AGCCCCGC | -0.0835 ± 0.072 |
| CGACCTGC | 0.196 ± 0.043 |
| ATTAACAG | 0.143 ± 0.048 |
| ATATGGCC | -0.235 ± 0.066 |
| ACACGTGT | 0.403 ± 0.023 |
| AGTGAGAG | 0.312 ± 0.022 |
| AGCTGGGC | -0.222 ± 0.056 |
| AAAGTGAT | 0.299 ± 0.012 |
| CCGACGCA | -0.0454 ± 0.012 |
| GCAATTCA | 0.0777 ± 0.042 |
| AACACCCT | 0.433 ± 0.017 |
| CACCTAAG | 0.381 ± 0.021 |
| GCGGGTTA | 0.0385 ± 0.009 |

| Sequence | PBM E-score of 8-mer |
| --- | --- |
| GCTTCACC | 0.0106 ± 0.012 |
| GCTGGTTA | -0.0863 ± 0.064 |
| GGGCGTAA | 0.118 ± 0.012 |
| TGCCATAA | 0.0817 ± 0.098 |
| AGATAAAT | -0.223 ± 0.057 |
| GAGGTGTA | 0.44018 ± 0.00028 |
| AGAGTGTG | 0.34 ± 0.01 |
| ATATTGCC | -0.106 ± 0.095 |
| AACACTCG | 0.237 ± 0.037 |
| CTGACTCC | -0.143 ± 0.047 |
| CCGTGTGA | 0.335 ± 0.015 |
| ATTGTCGA | 0.0764 ± 0.052 |
| ACAACACG | 0.251 ± 0.017 |
| AGTGACTA | 0.115 ± 0.011 |
| CACACCAG | 0.399 ± 0.018 |
| ACACCTAA | 0.463 ± 0.0018 |
| AGCACCTC | 0.4279 ± 0.0012 |
| GTCCCCTA | -0.175 ± 0.076 |
| GTCGTCAC | 0.3318 ± 0.0028 |
| AAGCGCGG | 0.0485 ± 0.038 |
| AGGTGCCA | 0.4761 ± 0.0036 |
| ACCACCTG | 0.262 ± 0.056 |

Source: the supplement of paper PMC4166925
